Test results from PubChem BioAssay.
Calls of active or inactive are those of the source.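 The calls were made as follows, unless noted: active = visually confirmed hit in the image check and inhibition above 20%; inconclusive = visually confirmed hit but inhibition not above 20%; inactive = no visual hit in the image check.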 Where a SMILES comes first, the peptide text is derived from it. The star is where a group is joined. Boc = CC(C)(C)OC(=O)*

Assays:
[1] = inhibitors of TNFa-induced NFkB p65 translocation, primary screen, imaging, HUVEC, MLSMR starter and 10KST1 sets (AID 438;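 active = inhibition above 20% together with a positive visual image hit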;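 also: compound added about 3h40 before a 20 min TNFalpha stimulation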;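 as to inhibition: signal is the nuclear over cytoplasmic p65 intensity ratio per well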); conditions: HUVEC TNFa-induced p65 nuclear translocation; cell count: measured here: nuclei count (cytotoxicity indicator), at 2.08 µM; inhibition: at 2 µM, stronger effect = higher value, 0% TNFa-plus-vehicle, 100% no-TNFa wells
[2] = inhibitors of mutant huntingtin aggregation, primary screen, imaging, exon1htt(103Q)mCFP cells, high-content imaging (AID 483;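 active = visual image review flags a hit and inhibition of aggregation exceeds 20%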;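 also: compound exposure lasted 3 days before fixation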;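 as to nuclei count: percent of the per-plate median nuclei count of sample wells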); conditions: exon1htt(103Q)mCFP cell line, aggregate imaging, at 2 µM; inhibition of aggregation: stronger effect = higher value; nuclei count: measured here: cell count, toxicity
[3] = inhibitors of E-selectin induction by TNFa, primary screen, imaging, HUVEC, immunofluorescence, MLSMR starter and 10KST1 sets (AID 487); conditions: HUVEC TNFalpha-induced E-selectin immunofluorescence imaging, at 2 µM; inhibition: stronger effect = higher value; nuclei count: measured here: cell number, toxicity;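 as to inhibition: signal is fraction of cell area covered by stained E-selectin grains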;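 as to nuclei count: 100% = median nuclei count of all wells on the same plate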
[4] = molecular target: Voltage-gated potassium channel subunit beta-2 (Rattus norvegicus) (UniProt P62483); assay: KvBeta enzyme negative modulators, primary screen, biochemical, NADPH fluorescence (AID 622;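 active = fluorescence slope higher than the sample average by over 3 SD, cut at about -0.22 in these data, passing the limit was not always enough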;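 also: slope of raw intensity against log time taken from 70 to 1610 s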); conditions: recombinant KvBeta, 4-cyanobenzaldehyde reduction, at 10 µM, stronger effect = higher value
Sequence of Voltage-gated potassium channel subunit beta-2 (Rattus norvegicus) (P62483 whole entry, looked up): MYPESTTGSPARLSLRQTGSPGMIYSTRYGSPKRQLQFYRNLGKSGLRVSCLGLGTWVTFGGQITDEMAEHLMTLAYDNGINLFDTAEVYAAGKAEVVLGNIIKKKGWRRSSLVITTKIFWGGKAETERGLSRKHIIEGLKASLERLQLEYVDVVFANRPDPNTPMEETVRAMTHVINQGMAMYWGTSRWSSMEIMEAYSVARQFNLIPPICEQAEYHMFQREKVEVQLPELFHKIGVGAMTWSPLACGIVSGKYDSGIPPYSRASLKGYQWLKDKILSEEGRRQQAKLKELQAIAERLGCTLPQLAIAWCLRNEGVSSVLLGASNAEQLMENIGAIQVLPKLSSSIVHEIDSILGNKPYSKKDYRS

[5] = molecular target: Voltage-gated potassium channel subunit beta-2 (Rattus norvegicus) (UniProt P62483); assay: KvBeta positive modulators, primary screen, biochemical, NADPH fluorescence (AID 623;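 active = NADPH fluorescence slope more negative than the mean of all samples by about 3 SD, 99.7% confidence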;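 also: fluorescence intensity change per second fitted from 20 to 320 s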); conditions: Recombinant KvBeta, NADPH fluorescence decrease slope, 10 min; at 10 µM; stronger effect = lower value
[6] = molecular target: Alpha-2C adrenergic receptor (Homo sapiens) (UniProt P18825); assay: modulators of alpha2C/GIRK thallium flux, primary screen, cell-based, HEK293 alpha2C/GIRK1/2 (AID 624;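 active = fluorescence slope after compound addition differing from the mean of all screened samples at 99.7% confidence, in either direction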;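 also: slope of fluorescence ratio to pre-addition baseline per second over 15 to 24 s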); conditions: thallium flux BTC fluorescence, at 10 µM, actives lie on both sides
Sequence of Alpha-2C adrenergic receptor (Homo sapiens) (P18825 whole entry, looked up): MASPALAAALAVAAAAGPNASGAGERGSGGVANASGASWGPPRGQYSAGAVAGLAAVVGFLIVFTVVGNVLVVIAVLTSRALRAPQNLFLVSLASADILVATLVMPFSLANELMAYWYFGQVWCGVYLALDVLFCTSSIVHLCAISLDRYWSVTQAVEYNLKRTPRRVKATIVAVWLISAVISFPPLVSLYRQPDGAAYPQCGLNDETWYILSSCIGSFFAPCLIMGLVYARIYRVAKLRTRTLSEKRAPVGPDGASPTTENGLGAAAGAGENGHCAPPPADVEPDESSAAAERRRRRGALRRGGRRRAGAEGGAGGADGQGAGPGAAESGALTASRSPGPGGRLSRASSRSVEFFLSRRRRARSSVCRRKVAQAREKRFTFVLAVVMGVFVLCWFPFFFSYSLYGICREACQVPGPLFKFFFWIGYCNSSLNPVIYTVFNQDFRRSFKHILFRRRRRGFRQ

[7] = inhibitors of Sendai virus-induced IRF3 signaling, primary screen, TLR/RLR signaling modifier project, cell-based, Sendai virus stimulus, luciferase, 10K MLSCN set (AID 602276;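 active = inhibition at or above 50% at 10 µM; inactive = inhibition below 50%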;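 also: firefly luciferase from ISG56 promoter only with Renilla not read in this screen; 0% = Sendai virus plus DMSO and 100% = medium plus DMSO without virus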); conditions: HEK293 RL24 IRF3 luciferase reporter, at 10 µM, stronger effect = higher value
[8] = inhibitors of poly I:C-induced TLR3 signaling, primary screen, cell-based, poly I:C stimulus, luciferase, 10K MLSCN set (AID 602277;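 active = inhibition of the reporter signal at or above 50%; inactive = inhibition below 50%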); conditions: HEK293-TLR3 RL24 IRF3 luciferase reporter, at 10 µM, stronger effect = higher value

SMILES	cell count [1]	inhibition [1]	inhibition of aggregation [2]	nuclei count [2] [%]	inhibition [3]	nuclei count [3] [%]	fluorescence slope [4]	NADPH fluorescence slope [5]	slope [6]	inhibition [7]	inhibition [8]
CC1CCc2nn(CC(=O)NCCN3CCCCC3C)cc2C1 (stereo unspecified)	621	12% (inactive)	-27.1% (inactive)	106	-11.5% (inactive)	108	-0.62 (inactive)	6.4e-06 (inactive)	0.00605 (inactive)	7.09% (inactive)	33.8% (inactive)
CCOC(=O)N1CCN(CC(=O)c2c(C)[nH]c3ccccc23)CC1	349	10.5% (inactive)	-5.3% (inactive)	92.4	-113% (inactive)	143	-0.491 (inactive)	-6.3e-05 (inactive)	0.00584 (inactive)	0.348% (inactive)	6.29% (inactive)
COC(=O)c1ccccc1NC(=O)C1CC(=O)N(c2ccc(F)cc2)C1 (stereo unspecified)	321	6.5% (inactive)	-18.4% (inactive)	115	-16.8% (inactive)	134	-0.604 (inactive)	-3.1e-05 (inactive)	0.00375 (inactive)	14.7% (inactive)	5.83% (inactive)
c1ccc(-c2ccccc2OCCn2cncn2)cc1	780	-12.5% (inactive)	22.9% (inactive)	112	-63.6% (inactive)	111	-0.485 (inactive)	-3e-05 (inactive)	0.00513 (inactive)	2.95% (inactive)	26% (inactive)
CCN1C(=O)C2(C(C#N)=C(N)Oc3n[nH]c(C(C)C)c32)c2ccccc21 (stereo unspecified)	679	-4.5% (inactive)	-20.7% (inactive)	104	2.2% (inactive)	97	-0.485 (inactive)	-3.1e-05 (inactive)	0.005 (inactive)	20.9% (inactive)	21.2% (inactive)
S=c1[nH]nc(-c2cccc(Br)c2)o1	242	12.7% (inactive)	15.6% (inactive)	110	-57.8% (inactive)	120	-0.361 (inactive)	1.9e-05 (inactive)	0.0039 (inactive)	4.14% (inactive)	8.86% (inactive)
Cc1ccc(NC(=O)CCN2CCc3ccccc3C2)cc1	820	-9.6% (inactive)	-13.1% (inactive)	86.9	-44.8% (inactive)	113	-0.463 (inactive)	-0.000317 (inactive)	0.00467 (inactive)	5.12% (inactive)	24.7% (inactive)
COCCN(C(=O)c1csnn1)C(C(=O)NC(C)(C)C)c1cccc(OC)c1 (stereo unspecified)	684	-1.7% (inactive)	-26.8% (inactive)	76.2	0.2% (inactive)	102	-0.515 (inactive)	-2.6e-05 (inactive)	0.00595 (inactive)	17% (inactive)	14.6% (inactive)
COc1ccc(S(=O)(=O)N2CCC(C(=O)c3ccc4c(c3)OCCO4)CC2)cc1	298	-0.7% (inactive)	14.2% (inactive)	157	-51.9% (inactive)	119	-0.461 (inactive)	-8e-05 (inactive)	0.00739 (inactive)	-3.88% (inactive)	12.1% (inactive)
O=S(=O)(Nc1nc2ccccc2nc1NCc1ccco1)c1ccc(Cl)cc1	481	0.9% (inactive)	4.8% (inactive)	101	8.2% (inactive)	129	-0.448 (inactive)	-6.1e-05 (inactive)	0.00347 (inactive)	19.4% (inactive)	18.7% (inactive)
O=C1NC(Nc2ccccn2)(C(F)(F)F)C(=O)N1c1ccc(F)cc1 (stereo unspecified)	483	-1.9% (inactive)	-9.8% (inactive)	110	-79.1% (inactive)	111	-0.582 (inactive)	-4.6e-05 (inactive)	0.00277 (inactive)	13.9% (inactive)	6.37% (inactive)
N#Cc1c(NC(NC(=O)c2ccco2)C(=O)c2ccccc2)sc2c1CCCC2 (stereo unspecified)	415	-6% (inactive)	-7.6% (inactive)	118	-31.6% (inactive)	121	-0.369 (inactive)	9.4e-06 (inactive)	0.00297 (inactive)	5.59% (inactive)	22.2% (inactive)
COc1ccc(CNc2nc3nc(C)c(Cl)c(C)n3n2)cc1OC	684	-23.3% (inactive)	-2.8% (inactive)	110	-4.1% (inactive)	105	-0.331 (inactive)	-6e-05 (inactive)	0.00515 (inactive)	3.08% (inactive)	-10.6% (inactive)
O=C(NCc1ccccc1)c1ccc(OC2CSC2)cc1	655	-30.1% (inactive)	9.3% (inactive)	97.9	-45.7% (inactive)	108	-0.486 (inactive)	-4.6e-05 (inactive)	0.00606 (inactive)	-8.59% (inactive)	-14.1% (inactive)
COCCSc1ccccc1C(=O)Nc1nncs1	659	-27.6% (inactive)	-7.4% (inactive)	99.6	-60.7% (inactive)	112	-0.598 (inactive)	-2.1e-05 (inactive)	0.00672 (inactive)	-7.19% (inactive)	2.28% (inactive)
Cc1ccc(CSC2=NCCN2C(=O)C2CC2)cc1	221	-0.8% (inactive)	7.2% (inactive)	100	-26.8% (inactive)	107	-0.604 (inactive)	-2e-05 (inactive)	0.00584 (inactive)	11% (inactive)	11.8% (inactive)
O=C(c1cccs1)N1CCN=C1SCc1ccccc1	435	3.1% (inactive)	6.2% (inactive)	106	-33.5% (inactive)	111	-0.445 (inactive)	-9.7e-05 (inactive)	0.00597 (inactive)	2.79% (inactive)	-0.0227% (inactive)
CSCCC(NC(=O)OC(C)(C)C)C(=O)NC(CC(C)C)C(N)=O (stereo not drawn) (Boc-Met-Leu-NH2; configuration not given here)	396	-2.1% (inactive)	-0.6% (inactive)	114	7.9% (inactive)	101	-0.577 (inactive)	3.1e-05 (inactive)	0.00653 (inactive)	5.67% (inactive)	22% (inactive)
CCCCNC(=O)OCCNC(=O)NC	314	2.9% (inactive)	-7.8% (inactive)	100	-62.2% (inactive)	107	-0.317 (inactive)	-2.2e-05 (inactive)	0.00519 (inactive)	7.22% (inactive)	2.44% (inactive)
Cc1nc(NCc2ccco2)c2oc3ccccc3c2n1	337	15% (inactive)	-4.3% (inactive)	94.4	19.5% (inactive)	96.4	-0.389 (inactive)	-1.9e-05 (inactive)	0.00599 (inactive)	3.36% (inactive)	-32.5% (inactive)
Cc1noc(C)c1CSc1ccccc1C(=O)N1CCN(c2ccccc2)CC1	427	-1.2% (inactive)	-3.3% (inactive)	95.9	14.6% (inactive)	105	-0.482 (inactive)	1.7e-05 (inactive)	0.00481 (inactive)	1.46% (inactive)	7.95% (inactive)
COc1ccccc1C(=O)n1nc(-c2ccc(Cl)cc2)nc1N	330	-1.2% (inactive)	-3.1% (inactive)	104	-17.2% (inactive)	113	-0.426 (inactive)	1.8e-05 (inactive)	0.00385 (inactive)	2.38% (inactive)	9.48% (inactive)
Cc1oc(-c2cccc(Cl)c2)nc1CN1CCC(C(=O)N2CCN(c3ccccc3F)CC2)CC1	780	-0.6% (inactive)	-4% (inactive)	77.7	-73.6% (inactive)	108	-0.552 (inactive)	-2.2e-05 (inactive)	0.00639 (inactive)	-0.341% (inactive)	-26% (inactive)
Cc1nc2sc(C(c3cccc(F)c3)N3CCOCC3)c(O)n2n1 (stereo unspecified)	244	-9% (inactive)	-29% (inactive)	112	-18.1% (inactive)	119	-0.502 (inactive)	-9.8e-05 (inactive)	0.00576 (inactive)	-7.54% (inactive)	99.3% (active)
O=C(CSCc1ccc(F)cc1)NC1CCCC1	750	-2.8% (inactive)	12.7% (inactive)	101	33% (inactive)	93.5	-0.493 (inactive)	-5.3e-05 (inactive)	0.00649 (inactive)	-26.1% (inactive)	-75.4% (inactive)
COc1ccc(S(=O)(=O)Nc2ccc(F)c(Cl)c2)cc1OC	657	-18.6% (inactive)	-7.4% (inactive)	111	57.8% (inactive)	63	-0.431 (inactive)	-2e-05 (inactive)	0.00392 (inactive)	12.4% (inactive)	35.2% (inactive)
